Activity calls are given as the source filed them.
Columns and labels:
[1] = tested on: PRMT1 (protein arginine N-methyltransferase 1); assay: PRMT1 binders on small-molecule microarrays, primary screen, biochemical, small-molecule microarray, 635 nm fluorescence (AID 1088); conditions: small-molecule microarray binding, higher = more signal;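 also: binding of Prmt1 protein to compounds spotted on small-molecule microarray slides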
[2] = yeast growth modulation, basal conditions, primary screen, YJM789 clinical isolate, OD600, 24 h (AID 1089);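 also: growth of clinical yeast isolate S. cerevisiae YJM 789 seeded 1000 cells per well; test concentration not given here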; conditions: S. cerevisiae YJM789 growth, higher = more signal, called active from +8 up or from −8 down
[3] = fission yeast growth modulation, primary screen, strain 972, OD600, 24 h, no modulator (AID 1090);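 also: basal condition with compound alone and no growth modifier present; test concentration not given here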; conditions: S. pombe 972 growth, higher = more signal, called active from +8 up or from −8 down
[4] = S. cerevisiae growth modulation with rapamycin, primary screen, strain BY4716, OD600, 96 h (AID 1091); conditions: higher = more signal, called active from +8 up or from −8 down; also: test concentration not given here
[5] = molecular target: Torsin-1A-interacting protein 2 (Homo sapiens) (UniProt Q8NFQ8); assay: LULL1 binders on small-molecule microarray, primary screen, cell lysate, human LULL1 lysate, 635/667 nm fluorescence (AID 1092); conditions: hLULL1 lysate binding, 635 nm fluorescence, higher = more signal;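 also: probe is lysate of COS7 cells overexpressing human LULL1; score merges per-feature 667 nm fluorescence with signal-to-noise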
Chain of Torsin-1A-interacting protein 2 (Homo sapiens) (Q8NFQ8 whole entry, looked up): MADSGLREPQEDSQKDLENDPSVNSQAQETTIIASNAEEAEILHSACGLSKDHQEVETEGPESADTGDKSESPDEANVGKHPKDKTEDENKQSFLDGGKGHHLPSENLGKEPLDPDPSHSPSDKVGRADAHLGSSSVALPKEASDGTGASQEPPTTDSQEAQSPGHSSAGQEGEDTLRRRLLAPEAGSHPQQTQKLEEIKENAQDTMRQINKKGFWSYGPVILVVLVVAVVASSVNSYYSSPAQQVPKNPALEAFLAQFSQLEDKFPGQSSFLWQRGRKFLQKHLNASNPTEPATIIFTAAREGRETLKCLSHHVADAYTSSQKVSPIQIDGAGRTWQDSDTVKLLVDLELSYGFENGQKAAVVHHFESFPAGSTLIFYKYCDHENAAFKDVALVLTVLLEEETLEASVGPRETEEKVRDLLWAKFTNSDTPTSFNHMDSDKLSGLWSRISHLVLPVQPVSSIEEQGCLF

[6] = E. coli growth modulation, two-sided OD650, primary screen, E. coli filamentation project, strain DRC41, 24 h (AID 1093); conditions: OD650, 24 h, higher = more signal, called active from +8 up or from −8 down;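 also: MC1000 strain lacking acrAB efflux and sulA so SOS filamentation is blocked; test concentration not given here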
[7] = small-molecule microarray binders of probe aLefty2, primary screen, biochemical, biotinylated probe, 635/667 nm fluorescence (AID 1094); conditions: higher = more signal;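 also: score merges spot fluorescence near 667 nm with spot signal-to-noise ratio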
[8] = tested on: Noggin (protein binding on small-molecule microarray); assay: Noggin binders on small-molecule microarray, primary screen, biochemical, 635/667 nm fluorescence (AID 1095); conditions: 635 nm fluorescence, higher = more signal;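 also: score merges 667 nm feature fluorescence with signal to noise over triplicate slides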
[9] = molecular target: Neurogenic locus notch homolog protein 3 (Homo sapiens) (UniProt Q9UM47); assay: NOTCH3 binders on small-molecule microarray, primary screen, biochemical, 635/667 nm fluorescence (AID 1096); conditions: NOTCH3 binding, 635 nm fluorescence, higher = more signal
Chain of Neurogenic locus notch homolog protein 3 (Homo sapiens) (Q9UM47 whole entry, looked up): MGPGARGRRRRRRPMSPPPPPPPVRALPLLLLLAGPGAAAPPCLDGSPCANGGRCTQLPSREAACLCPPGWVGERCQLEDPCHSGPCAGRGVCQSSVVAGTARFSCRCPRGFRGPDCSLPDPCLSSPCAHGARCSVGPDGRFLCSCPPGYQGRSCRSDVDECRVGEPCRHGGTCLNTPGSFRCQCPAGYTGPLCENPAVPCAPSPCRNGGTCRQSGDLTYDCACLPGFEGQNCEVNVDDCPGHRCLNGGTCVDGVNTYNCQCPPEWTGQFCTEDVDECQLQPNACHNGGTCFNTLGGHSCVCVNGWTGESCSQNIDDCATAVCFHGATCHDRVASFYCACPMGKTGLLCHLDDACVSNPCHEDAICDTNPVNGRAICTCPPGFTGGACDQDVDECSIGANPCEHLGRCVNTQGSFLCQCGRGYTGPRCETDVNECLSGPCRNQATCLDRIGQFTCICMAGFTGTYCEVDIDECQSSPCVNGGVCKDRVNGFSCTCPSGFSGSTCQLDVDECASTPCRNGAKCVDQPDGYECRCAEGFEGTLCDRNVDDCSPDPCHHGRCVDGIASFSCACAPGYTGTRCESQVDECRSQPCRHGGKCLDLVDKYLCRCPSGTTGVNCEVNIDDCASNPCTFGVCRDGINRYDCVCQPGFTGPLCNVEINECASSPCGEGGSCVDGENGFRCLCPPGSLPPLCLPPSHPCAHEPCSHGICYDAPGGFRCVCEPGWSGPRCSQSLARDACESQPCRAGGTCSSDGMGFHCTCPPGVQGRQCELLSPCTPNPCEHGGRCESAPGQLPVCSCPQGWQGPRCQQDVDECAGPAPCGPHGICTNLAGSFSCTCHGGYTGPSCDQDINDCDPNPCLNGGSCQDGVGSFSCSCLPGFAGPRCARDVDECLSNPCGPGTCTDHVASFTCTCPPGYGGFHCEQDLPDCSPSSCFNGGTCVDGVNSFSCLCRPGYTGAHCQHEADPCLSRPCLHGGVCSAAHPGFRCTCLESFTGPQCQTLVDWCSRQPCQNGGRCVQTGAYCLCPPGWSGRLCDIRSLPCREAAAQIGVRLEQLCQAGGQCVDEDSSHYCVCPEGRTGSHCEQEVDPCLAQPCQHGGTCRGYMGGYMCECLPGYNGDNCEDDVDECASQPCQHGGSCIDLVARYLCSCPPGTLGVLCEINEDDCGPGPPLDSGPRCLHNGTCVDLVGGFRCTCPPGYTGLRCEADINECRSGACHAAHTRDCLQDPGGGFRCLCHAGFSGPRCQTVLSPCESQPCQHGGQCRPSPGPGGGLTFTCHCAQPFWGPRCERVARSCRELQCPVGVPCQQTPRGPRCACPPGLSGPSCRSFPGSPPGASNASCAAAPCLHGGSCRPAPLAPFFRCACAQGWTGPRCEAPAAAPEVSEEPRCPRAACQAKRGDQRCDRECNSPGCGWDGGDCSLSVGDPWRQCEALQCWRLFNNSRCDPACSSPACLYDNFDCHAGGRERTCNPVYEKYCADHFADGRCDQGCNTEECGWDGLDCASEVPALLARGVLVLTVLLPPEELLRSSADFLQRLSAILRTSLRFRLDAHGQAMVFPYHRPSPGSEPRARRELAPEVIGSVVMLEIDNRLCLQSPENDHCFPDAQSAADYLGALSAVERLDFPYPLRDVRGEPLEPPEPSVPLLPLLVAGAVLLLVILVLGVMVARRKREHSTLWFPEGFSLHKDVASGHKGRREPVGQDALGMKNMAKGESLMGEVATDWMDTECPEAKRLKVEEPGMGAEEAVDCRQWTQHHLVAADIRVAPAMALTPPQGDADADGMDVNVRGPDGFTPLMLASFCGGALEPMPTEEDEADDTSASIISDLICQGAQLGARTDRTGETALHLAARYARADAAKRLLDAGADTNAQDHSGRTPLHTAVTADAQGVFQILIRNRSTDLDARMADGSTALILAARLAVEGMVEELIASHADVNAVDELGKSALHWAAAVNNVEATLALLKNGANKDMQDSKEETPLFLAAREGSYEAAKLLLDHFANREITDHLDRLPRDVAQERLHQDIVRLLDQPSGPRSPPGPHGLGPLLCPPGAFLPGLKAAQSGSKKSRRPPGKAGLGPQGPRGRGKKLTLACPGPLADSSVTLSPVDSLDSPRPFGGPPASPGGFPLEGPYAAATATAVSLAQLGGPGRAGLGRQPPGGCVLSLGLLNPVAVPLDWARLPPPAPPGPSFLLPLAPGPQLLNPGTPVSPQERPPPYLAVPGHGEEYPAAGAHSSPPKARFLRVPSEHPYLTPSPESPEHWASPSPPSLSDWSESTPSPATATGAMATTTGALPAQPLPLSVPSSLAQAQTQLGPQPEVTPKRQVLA

[10] = small-molecule microarray binders of probe aEGFR, primary screen, biochemical, biotinylated probe, 635/667 nm fluorescence (AID 1097); conditions: higher = more signal;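 also: probe is a biotinylated anti-EGFR antibody binding compounds printed on slides; score combines fluorescence near 667 nm and signal to noise of each spot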
[11] = tested on: Plasmodium falciparum Sir2 (PF13_0152, Sir2A); assay: pfSir2 binders on small-molecule microarrays, primary screen, biochemical, small-molecule microarray, 635 nm fluorescence (AID 1098); conditions: small-molecule microarray binding, fluorescence 635 nm; higher = more signal;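 also: score merges spot fluorescence intensity with its signal-to-noise ratio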
[12] = small-molecule microarray binders of probe aDKK1, primary screen, biochemical, biotinylated probe, 635/667 nm fluorescence (AID 1099); conditions: higher = more signal;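 also: score merges 667nm spot fluorescence with signal to noise across triplicate slides; reference of the scale not given here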
[13] = small-molecule microarray binders of probe aCHRDL2, primary screen, biochemical, biotinylated probe, 635/667 nm fluorescence (AID 1100); conditions: higher = more signal
[14] = splicing luciferase reporter signal modulators, primary screen, spliceosome inhibition project, cell-based, HEK293, splice +/- reporter (AID 1101); conditions: luminescence, 24 h, higher = more signal, called active from +8 up or from −8 down;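 also: HEK293 cells carrying a splicing-competent luciferase reporter gene; test concentration not given here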
[15] = molecular target: Fibroblast growth factor 10 (Homo sapiens) (UniProt O15520); assay: FGF10 binders on small-molecule microarrays, primary screen, biochemical, small-molecule microarray, 635 nm fluorescence (AID 1102); conditions: FGF10 binding, fluorescence 635 nm, higher = more signal
Chain of Fibroblast growth factor 10 (Homo sapiens) (O15520 whole entry, looked up): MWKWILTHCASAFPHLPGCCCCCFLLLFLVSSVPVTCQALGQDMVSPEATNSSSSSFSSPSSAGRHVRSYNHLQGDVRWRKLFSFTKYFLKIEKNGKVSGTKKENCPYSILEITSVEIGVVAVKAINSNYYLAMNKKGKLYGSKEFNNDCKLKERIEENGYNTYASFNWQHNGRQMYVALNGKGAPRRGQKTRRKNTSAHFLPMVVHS

[16] = tested on: glycogen synthase kinase-3 (GSK3A per assay name; protocol says GSK3B); assay: GSK3 binders on small-molecule microarrays, primary screen, biochemical, small-molecule microarray, 635 nm fluorescence, GSK3A (AID 1103); conditions: small-molecule microarray binding, fluorescence 635 nm; higher = more signal; also: the record names both GSK3A and GSK3B
[17] = molecular target: Epidermal growth factor receptor (Homo sapiens) (UniProt P00533); assay: EGFR binders on small-molecule microarrays, primary screen, biochemical, small-molecule microarray, 635 nm fluorescence (AID 1104); conditions: EGFR binding, higher = more signal;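 also: score merges 667 nm emission intensity with spot signal to noise over triplicate slides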
Chain of Epidermal growth factor receptor (Homo sapiens) (P00533 whole entry, looked up): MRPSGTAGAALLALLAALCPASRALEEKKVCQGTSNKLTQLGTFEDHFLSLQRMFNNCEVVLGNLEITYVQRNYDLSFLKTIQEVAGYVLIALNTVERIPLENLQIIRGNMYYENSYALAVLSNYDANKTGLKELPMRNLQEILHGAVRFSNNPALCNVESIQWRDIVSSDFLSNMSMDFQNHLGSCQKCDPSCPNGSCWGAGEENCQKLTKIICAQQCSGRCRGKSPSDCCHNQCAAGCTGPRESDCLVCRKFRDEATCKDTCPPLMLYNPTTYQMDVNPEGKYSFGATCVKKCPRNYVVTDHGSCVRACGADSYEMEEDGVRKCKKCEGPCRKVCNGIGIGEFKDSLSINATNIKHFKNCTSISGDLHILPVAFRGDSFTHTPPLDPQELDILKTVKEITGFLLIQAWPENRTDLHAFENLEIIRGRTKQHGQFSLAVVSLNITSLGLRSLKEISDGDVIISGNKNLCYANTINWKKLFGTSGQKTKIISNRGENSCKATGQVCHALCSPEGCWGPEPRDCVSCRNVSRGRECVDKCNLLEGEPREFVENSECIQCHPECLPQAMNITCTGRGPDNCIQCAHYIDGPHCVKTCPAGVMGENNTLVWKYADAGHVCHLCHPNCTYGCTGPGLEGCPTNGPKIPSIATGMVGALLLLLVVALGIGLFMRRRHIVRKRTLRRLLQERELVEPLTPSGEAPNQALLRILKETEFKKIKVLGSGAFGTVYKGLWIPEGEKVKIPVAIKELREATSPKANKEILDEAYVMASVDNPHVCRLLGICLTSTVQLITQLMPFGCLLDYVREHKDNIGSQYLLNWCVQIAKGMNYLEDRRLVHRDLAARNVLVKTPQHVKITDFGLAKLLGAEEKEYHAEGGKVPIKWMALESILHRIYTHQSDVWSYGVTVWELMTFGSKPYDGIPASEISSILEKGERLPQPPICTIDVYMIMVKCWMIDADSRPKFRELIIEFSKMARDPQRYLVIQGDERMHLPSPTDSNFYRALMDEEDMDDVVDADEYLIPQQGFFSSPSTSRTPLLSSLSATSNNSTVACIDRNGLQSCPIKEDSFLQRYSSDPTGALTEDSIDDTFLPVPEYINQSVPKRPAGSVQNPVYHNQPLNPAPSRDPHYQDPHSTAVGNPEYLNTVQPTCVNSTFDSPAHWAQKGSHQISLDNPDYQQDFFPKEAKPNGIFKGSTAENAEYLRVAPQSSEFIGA

[18] = molecular target: Follistatin-related protein 3 (Homo sapiens) (UniProt O95633); assay: FSTL3 binders on small-molecule microarrays, primary screen, biochemical, small-molecule microarray, 635 nm fluorescence (AID 1105); conditions: FSTL3 binding, higher = more signal;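 also: score merges emission near 667 nm and signal to noise per printed spot across three slides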
Chain of Follistatin-related protein 3 (Homo sapiens) (O95633 whole entry, looked up): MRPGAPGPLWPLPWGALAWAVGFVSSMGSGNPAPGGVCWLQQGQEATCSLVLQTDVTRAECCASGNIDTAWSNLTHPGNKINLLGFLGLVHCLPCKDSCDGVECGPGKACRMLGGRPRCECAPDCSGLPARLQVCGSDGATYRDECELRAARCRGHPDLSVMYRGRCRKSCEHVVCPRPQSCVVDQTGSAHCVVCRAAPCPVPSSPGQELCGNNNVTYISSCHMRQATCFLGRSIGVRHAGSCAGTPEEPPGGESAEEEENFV

[19] = molecular target: Dickkopf-related protein 1 (Homo sapiens) (UniProt O94907); assay: DKK1 binders on small-molecule microarrays, primary screen, biochemical, small-molecule microarray, 635 nm fluorescence scan (AID 1106); conditions: DKK1 binding, higher = more signal;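 also: score merges emission near 667 nm with signal to noise over three replicate slides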
Chain of Dickkopf-related protein 1 (Homo sapiens) (O94907 whole entry, looked up): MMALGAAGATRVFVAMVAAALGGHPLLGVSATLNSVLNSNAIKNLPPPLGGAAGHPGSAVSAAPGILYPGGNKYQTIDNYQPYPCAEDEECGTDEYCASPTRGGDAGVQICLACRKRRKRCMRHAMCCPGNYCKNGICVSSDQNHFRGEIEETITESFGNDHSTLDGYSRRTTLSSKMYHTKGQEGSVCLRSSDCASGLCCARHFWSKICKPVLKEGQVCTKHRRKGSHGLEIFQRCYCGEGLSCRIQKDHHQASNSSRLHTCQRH

[20] = tested on: Inhibin beta A chain (activin A); assay: INHBA (activin A) binders on microarrays, primary screen, biochemical, small-molecule microarray, 635 nm fluorescence scan (AID 1107); conditions: small-molecule microarray binding, higher = more signal;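 also: mouse activin A protein probed at 4.33 µg/mL on printed slides; score merges bound-protein fluorescence near 667 nm with spot signal-to-noise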

| Structure (SMILES) | composite z-score [1] | z-score [2] | z-score [3] | z-score [4] | composite z-score [5] | z-score [6] | composite z-score [7] | composite z-score [8] | composite z-score [9] | composite z-score [10] | composite z-score [11] | composite z-score [12] | composite z-score [13] | z-score [14] | composite z-score [15] | composite z-score [16] | composite z-score [17] | composite z-score [18] | composite z-score [19] | composite z-score [20] |
| --- | --- | --- | --- | --- | --- | --- | --- | --- | --- | --- | --- | --- | --- | --- | --- | --- | --- | --- | --- | --- |
| Cc1ccc(C2CC=C(C(=O)O)CN2S(=O)(=O)c2ccc(C)cc2)cc1 (stereo not given) | 0.732 | 0.0388 (inactive) | 1.02 (inactive) | 0.856 (inactive) | 2.49 | -1.16 (inactive) | 0.0527 | 0.153 | 0.984 | -0.071 | 1.3 | 0.135 | 0.665 | -0.16 (inactive) | 0.31 | 0.834 | 0.201 | 0.338 | 0.0374 | 0.584 |
| CC(CCN1CCCCc2nc(C)c(C)cc21)=NOC(C)CN1CCCc2nc(C)c(C)cc21 (stereo not given) | 1.52 | -1.19 (inactive) | -1.06 (inactive) | -0.321 (inactive) | 2.91 | 0.162 (inactive) | 0.447 | 1.07 | 1.04 | 0.509 | 1.53 | 0.699 | -0.324 | 0.506 (inactive) | 1.35 | 1.32 | 1.56 | 1.47 | 1.05 | 1.5 |
| CC(=O)OC[C@H]1O[C@H](CCON=C(C)CCN2CCc3nc(-c4ccccc4)c(-c4ccccc4)cc3C2)C=C[C@@H]1OC(C)=O | 1.25 | -1.92 (inactive) | -0.757 (inactive) | -4.46 (inactive) | 1.26 | 0.901 (inactive) | -0.0258 | 0.169 | 0.0346 | -0.0549 | 0.323 | -0.154 | 0.101 | 0.82 (inactive) | -0.422 | 0.102 | 0.392 | 0.189 | 0.222 | 1.16 |
| N#Cc1ccc(NN2C(C(O)c3cccc4ccccc34)C=CC3C(=O)N(c4ccccc4)C(=O)C32)cc1 (stereo not given) | 1.39 | 0.242 (inactive) | 2.28 (inactive) | 1.75 (inactive) | 3.41 | -0.339 (inactive) | 0.341 | 0.157 | -0.262 | 0.0785 | 0.582 | 0.687 | 1.14 | 1.27 (inactive) | 0.899 | 0.676 | 0.316 | 0.898 | -0.203 | 0.478 |
| CCN1C(=O)[C@H]2[C@H]3[C@H](O)[C@H](O)CC(=NOCc4ccccc4)[C@H]3CC[C@H]2C1=O | -0.204 | -0.896 (inactive) | -0.337 (inactive) | -0.262 (inactive) | 0.21 | 0.632 (inactive) | -0.386 | 0.863 | 0.469 | -0.0953 | 0.18 | -0.237 | -0.278 | 0.462 (inactive) | 0.47 | 0.0166 | 0.0741 | -0.257 | 0.132 | -0.114 |

Reference: PubChem BioAssay
